This is an account of results in PubChem BioAssay (Tox21).

Values joined by “and” are separate entries in the source; they are usually repeats but may differ in a detail not shown here. Equal entries are not always repeated. Records with an inconclusive call do not appear. Active and inactive are the calls of the source. Unless noted, calls follow the shape of the dose curve; as a rule, active = well fitted curve in the direction sought with a large enough effect in the repeat runs; inconclusive = weak or mixed curves; inactive = no such curve, though single readings can be large; an effect the other way counts as inactive or inconclusive.

A short description of assay [1]: qHTS assay to identify small molecule antagonists of the glucocorticoid receptor (GR) signaling pathway - cell viability counter screen (AID 720693). Also: nearly all actives have a fitted effect of over 55% in size.
The nature of assay [2]: qHTS assay for identifying genotoxic compounds that show differential cytotoxicity against isogenic chicken DT40 cell lines with known DNA damage response pathways - wild type cell line (AID 743012). Also: nearly all actives have a fitted effect of over 60% in size. Also: potency is read from the fitted curve at half-maximal effect. The essentials: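 Cytotoxicity in repair-proficient parental chicken DT40 cells serves as the comparator for Rad54/Ku70- and Rev3-deficient lines. Cells were exposed to compounds for 40 h at 37 C/5% CO2, and ATP-based luminescence (CellTiter-Glo) measured viability.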
On the technique in general: qHTS replaces the single test concentration by a dilution series.

Assay [3] in a line: qHTS assay for identifying genotoxic compounds that show differential cytotoxicity against isogenic chicken DT40 cell lines with known DNA damage response pathways - Rev3 mutant cell line (AID 743014). Also: nearly all actives have a fitted effect of over 55% in size. Also: potency is read from the fitted curve at half-maximal effect.
Assay [4] is described as follows: qHTS assay for identifying genotoxic compounds that show differential cytotoxicity against isogenic chicken DT40 cell lines with known DNA damage response pathways - Rad54/Ku70 mutant cell line (AID 743015). Also: nearly all actives have a fitted effect of over 60% in size. Also: potency is read from the fitted curve at half-maximal effect.
Assay [5] can be described thus: qHTS assay to identify small molecule antagonists of the androgen receptor (AR) signaling pathway - cell viability counter screen (AID 743033; also: nearly all actives have a fitted effect of over 45% in size).
A short description of assay [6]: qHTS assay to identify small molecule antagonists of the androgen receptor (AR) signaling pathway using the MDA cell line - cell viability counter screen (AID 743041; also: nearly all actives have a fitted effect of over 45% in size; also: potency is read from the fitted curve at half-maximal effect). Put shortly: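 qHTS viability read-out; MDA-kb2 AR-luc; R1881-stimulated; 16 h exposure at 37C, 0% CO2; CellTiter-Fluor, 30 min; fluorescence intensity.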
In assay [7] the target is Androgen receptor (Homo sapiens) (UniProt P10275). Description: qHTS assay to identify small molecule agonists of the androgen receptor (AR) signaling pathway using the MDA cell line (AID 743040; also: nearly all actives have a fitted effect of over 20% in size). The essentials:
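Agonist activity is measured as luciferase luminescence in human MDA-kb2 cells whose MMTV reporter responds to both AR and GR. Compounds in DMSO incubate 16 h at 37C, 0% CO2, and ONE-Glo is read after 30 min.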

The target is the same in assay [8]. Description: qHTS assay to identify small molecule antagonists of the androgen receptor (AR) signaling pathway using the MDA cell line (AID 743042; also: nearly all actives have a fitted effect of over 55% in size). Put shortly:
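MDA-kb2 cells (human breast carcinoma, stably carrying an MMTV-luciferase reporter responsive to AR and GR) were plated at 3,000 cells/well and preincubated 5 hr at 37C, then given compound plus R1881 agonist for 16 h. ONE-Glo luminescence was read.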

Assay [9] has the same target. In words: qHTS assay to identify small molecule agonists of the androgen receptor (AR) signaling pathway (AID 743036; active = well fitted activation curve with a large enough effect in the signal ratio in the repeat runs, with a control signal flat, not every such curve was filed as active; the % refers to the signal ratio). The essentials: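 In this Tox21 qHTS, 2,000 HEK293 AR-bla cells per well were incubated with compounds for 16 h at 37C and 5% CO2. Fluorescence intensity was recorded 2 h after adding LiveBLAzer B/G FRET substrate at room temperature.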

Androgen receptor (Homo sapiens), sequence (P10275 whole entry, looked up): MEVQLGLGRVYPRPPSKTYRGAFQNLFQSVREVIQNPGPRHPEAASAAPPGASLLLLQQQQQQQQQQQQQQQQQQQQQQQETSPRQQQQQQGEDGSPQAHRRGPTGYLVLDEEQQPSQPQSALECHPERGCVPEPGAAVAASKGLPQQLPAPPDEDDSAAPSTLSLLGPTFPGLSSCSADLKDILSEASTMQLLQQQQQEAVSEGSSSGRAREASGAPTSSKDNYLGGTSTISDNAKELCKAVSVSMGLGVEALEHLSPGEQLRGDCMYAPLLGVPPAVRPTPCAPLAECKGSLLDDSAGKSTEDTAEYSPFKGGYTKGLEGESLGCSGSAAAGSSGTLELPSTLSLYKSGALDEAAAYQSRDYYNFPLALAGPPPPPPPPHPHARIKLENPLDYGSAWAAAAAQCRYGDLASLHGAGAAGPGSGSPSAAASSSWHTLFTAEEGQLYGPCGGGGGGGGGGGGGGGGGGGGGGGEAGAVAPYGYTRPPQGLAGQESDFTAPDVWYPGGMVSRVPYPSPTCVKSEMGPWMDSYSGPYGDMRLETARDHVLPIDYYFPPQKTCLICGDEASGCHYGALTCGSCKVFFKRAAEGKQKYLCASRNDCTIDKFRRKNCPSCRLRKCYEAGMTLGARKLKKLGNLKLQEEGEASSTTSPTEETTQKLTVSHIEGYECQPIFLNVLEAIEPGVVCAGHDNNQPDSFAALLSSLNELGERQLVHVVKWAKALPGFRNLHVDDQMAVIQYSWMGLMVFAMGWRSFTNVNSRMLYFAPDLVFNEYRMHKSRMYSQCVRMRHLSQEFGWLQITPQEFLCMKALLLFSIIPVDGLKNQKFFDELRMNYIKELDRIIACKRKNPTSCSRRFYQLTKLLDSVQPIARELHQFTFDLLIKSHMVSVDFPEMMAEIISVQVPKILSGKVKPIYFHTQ

Turning to `CSSc1ccoc1C`, the Potency result in assay [1], in assay [5] and in [6] was “inactive” in each case. In addition, the Potency in [2] is 19.2 µM (active); in [3], 34.2 µM (active); in assay [4] it was 19.2 µM (active).
Turning to `NC(=O)CCCCC(N)=O`, the Potency entry in assay [1], in assay [2], in assay [3], in [4], in assay [5] and in [6] was “inactive” in each case.
In the case of `CC1C(C)(C)C2=C(C(=O)CCC2)C1(C)C` (stereo not given), the Potency entry in assay [1], in [2], in assay [3], in assay [4], in assay [5] and in [6] was “inactive” throughout.
In the case of `CC[C@H]1OC(=O)[C@H](C)[C@@H](O[C@H]2C[C@@](C)(OC)[C@@H](O)[C@H](C)O2)[C@H](C)[C@@H](O[C@@H]2O[C@H](C)C[C@H](N(C)C)[C@H]2O)[C@](C)(O)C[C@@H](C)CN(C)[C@H](C)[C@@H](O)[C@]1(C)O`, the Potency result in [1], in [5] and in assay [6] was “inactive” each time. The Potency is 3.76 µM (active) and 2.87 µM (active) in assay [2]; 2.11 µM (active) and 1.81 µM (active) in [3]; 3.76 µM (active) and 2.56 µM (active) in assay [4].
With `C1CCCCC1`, the Potency entry in [1], in assay [2], in assay [3], in assay [4], in assay [5] and in assay [6] was “inactive” throughout.
Take `CCSC(=O)N(CC)CC`: the Potency entry in [1], in assay [2], in [3], in assay [4], in assay [5] and in assay [6] was “inactive” in each case.
With `O=C(NC(Cc1cc(=O)[nH]c2ccccc12)C(=O)O)c1ccc(Cl)cc1` (stereo not given), the Potency entry in assay [1], in assay [2], in assay [3], in assay [4], in assay [5] and in assay [6] was “inactive” throughout.
For `CCN(CC)C(=O)N1CCN(C)CC1`, the Potency entry in assay [1], in assay [2], in assay [3], in [4] and in assay [6] was “inactive” each time.
For `Cc1cc(CCC(=O)OCCOCCOCCOC(=O)CCc2cc(C)c(O)c(C(C)(C)C)c2)cc(C(C)(C)C)c1O`, the Potency entry in assay [1] and in assay [6] was “inactive” in each case. In addition, the Potency in [2] is 26.6 µM (active); in [3] it was 26.6 µM (active); in assay [4], 23.7 µM (active).
For the compound `CN1CCCN(C(c2ccccc2)c2ccc(Cl)cc2)CC1` (stereo not given), the Potency result in [1], in assay [7], in [6] and in assay [8] was “inactive” each time. In addition, the Potency was 9.44 µM (active) in [2], 11.9 µM (active) in assay [3] and 18.8 µM (active) in assay [4].
As for `Cc1ccc2nc(N)[nH]c(=O)c2c1Sc1ccncc1`, the Potency result in assay [1], in [5] and in assay [6] was “inactive” each time. Moreover, the Potency in assay [2] is 1.88 µM (active); in assay [3], 0.944 µM (active); in assay [4] it was 0.596 µM (active).
As to `O=[N+]([O-])C1(Br)COCOC1`, the Potency result in assay [1] and in assay [6] was “inactive” throughout. In addition, the Potency in assay [2] was 12.2 µM (active); in assay [3] it was 21.7 µM (active); in assay [4] it was 21.7 µM (active).
Take `CCN(CC)CCOc1ccccc1C(=O)CCc1ccccc1`: the Potency result in [1] and in [6] was “inactive” in each case. Besides, the Potency in assay [2] was 11.9 µM (active); in assay [3], 26.6 µM (active); in [4], 26.6 µM (active).
Consider `CC(C(=O)O)c1ccc(C(=O)c2cccs2)cc1` (stereo not given), for which the Potency entry in assay [1], in assay [2], in assay [3], in [4], in assay [5] and in assay [6] was “inactive” throughout.
As to `Nc1ccc(NC(=O)c2ccc(N)cc2)cc1`, the Potency entry in assay [1], in assay [2], in [3], in assay [5], in assay [7] and in assay [6] was “inactive” in each case. Further, the Potency result in assay [8] is “inactive”. The result in [9] was inactive.
Turning to `COC(OC)OC`, the Potency result in assay [1], in [2], in [3], in assay [4], in assay [5] and in [6] was “inactive” throughout.
As to `CC(C)COC(=O)c1ccc(O)cc1`, the Potency entry in [1], in [2], in [3], in [5] and in assay [6] was “inactive” each time.
Turning to `CN(C)CC/C=C1\c2ccccc2Sc2ccc(Cl)cc21`, the Potency result in assay [1] and in assay [7] was “inactive” in each case. Besides, the Potency is 3.76 µM (active) in [2], 16.8 µM (active) in assay [3], 10.6 µM (active) in assay [4] and 27.8 µM (active) in [6].
For `CCN(CC)CCNC(=O)c1cc(Cl)c(N)cc1OC`, the Potency entry in assay [1], in assay [2], in assay [3], in assay [4], in [5] and in assay [6] was “inactive” throughout.
As for `CC[C@H]1OC(=O)[C@H](C)[C@@H](O[C@H]2C[C@@](C)(OC)[C@@H](O)[C@H](C)O2)[C@H](C)[C@@H](O[C@@H]2O[C@H](C)C[C@H](N(C)C)[C@H]2O)[C@](C)(O)C[C@@H](C)C(=O)[C@H](C)[C@@H](O)[C@]1(C)O`, the Potency result in assay [1], in [2], in assay [3], in assay [4], in assay [5] and in [6] was “inactive” in each case.
For `CC(C)N(C)C`, the Potency entry in assay [1], in assay [2], in assay [3], in [4], in [5] and in assay [6] was “inactive” in each case.
For `CCNc1nc(N)nc(Cl)n1`, the Potency entry in [1], in assay [2], in assay [3], in assay [4], in assay [5] and in assay [6] was “inactive” in each case.
